Measured values from PubChem BioAssay (NCI).
About 79,000 compounds went through this panel and 15% of them were active in at least one assay; those are over-represented in the sample as a whole. Active and inactive are the calls of the source. Rule as the data show it: active = growth inhibition above about 70%; inactive = the rest. Where a SMILES comes first, the peptide text is derived from it. The star is where a group is joined. Trt = c1ccc(C(c2ccccc2)(c2ccccc2)*)cc1

Legend:
[1] = NCI Yeast Anticancer Drug Screen. Data for the rad50 strain (AID 155);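 also: 0% = growth of vehicle-only cultures of the same strain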; conditions: S. cerevisiae rad50 strain growth inhibition; at 50.0 µM; active compounds read high
Procedure, shortened: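 Inhibition values express reduced yeast growth in compound-treated cultures relative to vehicle-treated controls.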

[2] = NCI Yeast Anticancer Drug Screen. Data for the mec2-1 strain (AID 157); conditions: S. cerevisiae mec2-1 strain, at 50.0 µM, active compounds read high
Procedure, shortened: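 Mutant yeast (mec2-1) grown with compound; growth inhibition relative to vehicle control reported.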

[3] = NCI Yeast Anticancer Drug Screen. Data for the sgs1 mgt1 strain (AID 161);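 also: 0% = growth of cultures given vehicle only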; conditions: S. cerevisiae sgs1 mgt1 strain, at 50.0 µM, active compounds read high
Procedure, shortened: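 Percent growth inhibition was derived by comparing compound-exposed mutant yeast with vehicle-exposed cultures. The strain carries alterations in DNA damage repair.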

[4] = NCI Yeast Anticancer Drug Screen. Data for the cln2 rad14 strain (AID 165);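 also: 0% = growth equal to vehicle treated cultures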; conditions: S. cerevisiae cln2 rad14 strain, at 50.0 µM, active compounds read high
Procedure, shortened: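 Readout is yeast growth inhibition versus vehicle-treated controls, using a strain with cln2 and rad14 alterations exposed to compound.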

[5] = NCI Yeast Anticancer Drug Screen. Data for the bub3 strain (AID 167); conditions: S. cerevisiae bub3 mutant strain, at 50.0 µM, active compounds read high
Procedure, shortened: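 Steps: expose the mutant yeast strain to compound; grow alongside vehicle-treated cultures; measure growth; express inhibition against the vehicle cultures.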

[6] = NCI Yeast Anticancer Drug Screen. Data for the mlh1 rad18 strain (AID 175); conditions: S. cerevisiae mlh1 rad18 strain growth inhibition; at 50.0 µM; active compounds read high
Procedure, shortened: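 Genetically defined yeast (DNA repair-deficient) exposed to compounds; growth inhibition determined relative to vehicle.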

Measured: growth inhibition

Nc1cccc(C(=O)Nc2ccc3c(O)cc(S(=O)(=O)O)cc3c2)c1
inactive: [1] 15.2% | [2] -3.1% | [3] 11.9% | [4] -30.4% | [5] -12.4% | [6] 7.05%

CCOC(=O)NC(CCl)NC(=O)OCC
inactive: [1] -11.7% | [2] -5.6% | [3] -2.05% | [4] -77% | [5] 6.4% | [6] -35.5%

Cc1ccc(CCOS(=O)(=O)c2ccc(C)cc2)cc1
inactive: [1] 13.5% | [2] -26.5% | [3] -1.3% | [4] 10.2% | [5] 28% | [6] 10.7%

CC1CCc2c(ccc3ccccc23)C1 (stereo not given)
inactive: [1] -0.25% | [2] -16.4% | [3] -3.55% | [4] -4.55% | [5] -16.8% | [6] -2.05%

Cc1cc(C(N)=O)c2ccccc2n1
inactive: [1] -11% | [2] -47.2% | [3] -15.7% | [4] 11.4% | [5] -34.4% | [6] -6.25%

Cc1cccc([N+](=O)[O-])c1C
inactive: [1] 13.7% | [2] -10.4% | [3] 7.3% | [4] 23.4% | [5] 10.8% | [6] -15.6%

CS/C(N)=N\C(=O)N(C)C
inactive: [1] 2.75% | [2] -14.5% | [3] -4.45% | [4] -20.6% | [5] -8.55% | [6] 3.65%

COc1nnc(-c2ccccc2)c(-c2ccccc2)n1
inactive: [1] 13.2% | [2] 20.3% | [3] -2.25% | [4] -9.6% | [5] 25.5% | [6] 6.5%

O=C1c2ccccc2C(O)N1CCc1c[nH]c2ccccc12 (stereo not given)
inactive: [1] 12.4% | [2] -24.1% | [3] -12.1% | [4] 8.2% | [5] 1.3% | [6] -10.9%

CC(C)[Si]1(C(C)C)OCC2OC(n3c(C(=O)c4ccccc4)cc(=O)[nH]c3=O)CC2O[Si](C(C)C)(C(C)C)O1 (stereo not given)
inactive: [1] -2.2% | [2] 5.7% | [3] 17.5% | [4] 24.4% | [5] 17.9% | [6] 6.35%

CCOC(=O)C1CC(=O)N(Cc2ccccc2)C(=O)N1 (stereo not given)
inactive: [1] -11.1% | [2] 1.8% | [3] -17.6% | [4] -16.9% | [5] 22.1% | [6] -3.5%

COc1ccc(CC(=O)OCC2CCCO2)cc1OC (stereo not given)
inactive: [1] -8.5% | [2] -1.25% | [3] 9.9% | [4] -20.6% | [5] 5.6% | [6] 4%

CC(=O)OCc1ccc(C)c(COC(C)=O)c1
inactive: [1] 3.45% | [2] -20.6% | [3] -9.4% | [4] 3.8% | [5] 1.1% | [6] -9.4%

CS/C(c1ccccc1)=[N+](/C)[O-]
inactive: [1] 42.6% | [2] 16.5% | [3] 17.3% | [4] -1% | [5] 24.6% | [6] 25.6%

Nc1nc(=O)n(CCCOc2cccc(Cl)c2)cc1-c1ccc(Cl)c(Cl)c1
active: [5] 87%
inactive: [1] 52.6% | [2] 49.4% | [3] 52.2% | [4] 68.8% | [6] 51.5%

COC(=O)C(NC(=O)C(N)CSC(c1ccccc1)(c1ccccc1)c1ccccc1)C(C)C (stereo not given) (H-Cys(Trt)-Val-OMe; configuration not given here)
active: [1] 97.3% | [2] 98.6% | [3] 98.7% | [4] 95.2% | [5] 97.6% | [6] 98.5%

CC(NNC(=S)N1CCCC1)c1cccc[n+]1[O-] (stereo not given)
inactive: [1] 3.4% | [2] -2.85% | [3] 8.4% | [4] -4.9% | [5] 8.3% | [6] 13.9%

NCCO
inactive: [1] -1% | [2] 1.15% | [3] -11.8% | [4] -3.6% | [5] 13.2% | [6] -18.9%

CSc1ccc(NC(=S)NN(C)C)cc1
inactive: [1] -22.9% | [2] -25.3% | [3] -15.2% | [4] 9.35% | [5] 1.4% | [6] -7.65%

O
inactive: [1] 13.2% | [2] 9.15% | [3] 17% | [4] 6.2% | [5] -16.8% | [6] -4%
